The values below come from PubChem BioAssay (Tox21).

Structures are written as SMILES. Values without a mark were called inactive. A call without a number means that no potency is given here. Active and inactive are the calls of the source. The call rests on the fitted dose curve.

Acetylcholinesterase (Homo sapiens), sequence (P22303 whole entry, looked up): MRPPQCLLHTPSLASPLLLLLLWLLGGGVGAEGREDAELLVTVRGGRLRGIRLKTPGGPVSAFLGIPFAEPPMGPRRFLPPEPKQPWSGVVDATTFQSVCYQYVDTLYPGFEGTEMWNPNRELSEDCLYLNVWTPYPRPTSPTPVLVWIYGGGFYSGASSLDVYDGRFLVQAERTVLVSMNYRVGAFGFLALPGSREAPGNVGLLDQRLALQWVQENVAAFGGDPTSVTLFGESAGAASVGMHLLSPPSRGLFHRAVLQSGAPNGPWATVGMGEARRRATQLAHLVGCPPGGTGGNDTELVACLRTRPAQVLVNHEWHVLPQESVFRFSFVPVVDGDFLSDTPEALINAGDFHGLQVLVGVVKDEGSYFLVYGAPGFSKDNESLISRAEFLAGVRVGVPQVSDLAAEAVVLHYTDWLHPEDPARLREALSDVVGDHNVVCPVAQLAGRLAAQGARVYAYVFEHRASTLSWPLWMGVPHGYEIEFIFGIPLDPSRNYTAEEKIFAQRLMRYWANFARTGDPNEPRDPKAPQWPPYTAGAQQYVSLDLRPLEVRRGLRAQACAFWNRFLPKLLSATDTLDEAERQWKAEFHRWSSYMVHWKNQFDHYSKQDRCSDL

The assay addresses Acetylcholinesterase (Homo sapiens) (UniProt P22303). In words: Acetylcholinesterase (AChE) small molecule antagonists: enzyme-based qHTS assay with human liver microsomes (AID 1347399). Further: nearly all actives have a fitted effect of over 60% in size. The settings on record: Potency: qHTS inhibition; outcome: qHTS inhibition; series mostly up to 115 µM. Summed up: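 Recombinant human AChE (50 mU/mL in the enzyme mix) and human liver microsomes (0.25 mg/mL final) were preincubated with compound and NADPH (0.25 mg/mL final) for 30 min at 37 C. Acetylthiocholine/DTNB was then added; thiocholine was read colorimetrically after 10 min at room temperature.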
On the technique in general: qHTS replaces the single test concentration by a dilution series.
For the compound `COc1cc(OC)c2ccc(=O)oc2c1`, the Potency entry is “inactive”.

As to `CC(C)=CCOc1ccc(/C=C/C(=O)c2ccc(OCC=C(C)C)cc2OCC(=O)O)cc1`, the Potency result is “inactive”.

`CC(N=C(NC#N)Nc1ccncc1)C(C)(C)C` (stereo not given): the Potency result is “inactive”.

With `CC(C)(C)CC(C)(C)c1ccc(OCCO)cc1`, the Potency result was “inactive”.

Consider `CC[C@@]1(c2ccccc2)NC(=O)N(C)C1=O`, for which the Potency entry is “inactive”.

For `Clc1ccc(C(Cn2ccnc2)OCc2ccc(Sc3ccccc3)cc2)c(Cl)c1` (stereo not given), the Potency entry is “inactive”.

In the case of `CCCCCCCCCCCCCCCCCl`, the activity change, negative = inhibition was 2.03% [at 23.6 µM].

On to `NC(=O)c1ccc(N)cc1`, for which the Potency result was “inactive”.

In the case of `NCc1ccccc1`, the Potency result was “inactive”.

Turning to `O=C(O)CNC(=O)c1ccc([N+](=O)[O-])cc1`, the Potency result was “inactive”.

For `Oc1ccc(-c2ccc(O)cc2)cc1`, the Potency result is “inactive”.

In the case of `CC(C)OC(=O)c1cc2c(OCC(O)CNC(C)(C)C)cccc2[nH]1` (stereo not given), the Potency entry was “inactive”.

On to `C[C@@H]1CC[C@H]2C(C)(C)[C@H]3C[C@@]12CC[C@@]3(C)O`, for which the Potency result is “inactive”.

On to `Nc1ccc(NCCO)c([N+](=O)[O-])c1`, for which the Potency entry is “inactive”.

Turning to `CCOC(=O)CC(C)O` (stereo not given), the Potency result is “inactive”.

Regarding `Cc1ccc(=O)n(-c2ccccc2)c1`, the Potency result is “inactive”.

Regarding `CCCCCCCCCCCCCCN(C)C`, the activity change, negative = inhibition was 0.379% [at 23.6 µM].

For `CN(C)CCc1c[nH]c2ccc(CS(=O)(=O)N3CCCC3)cc12`, the Potency entry was “inactive”.

Turning to `CC(C)(C)c1ccc(C=O)cc1`, the Potency entry was “inactive”.

For the compound `CC(=O)Nc1ccc(S(=O)(=O)Cl)cc1`, the Potency entry was “inactive”.

`N#CCCOCCC#N`: the Potency result was “inactive”.

For `C=CCOC(=O)COCCC(C)C`, the Potency result was “inactive”.

Regarding `COc1ccc2c(c1OC)C(=O)O[C@@H]2[C@H]1c2c(cc3c(c2OC)OCO3)CCN1C`, the Potency result is “inactive”.

For the compound `N#Cc1ccc(C(c2ccc(C#N)cc2)n2cncn2)cc1`, the Potency entry is “inactive”.

Turning to `Cc1ccc(N(CC2=NCCN2)c2cccc(O)c2)cc1`, the Potency entry is “inactive”.

Take `C=CCCCCCCCCCCCCCC`: the activity change, negative = inhibition was -1.13% [at 23.6 µM].

For `CC(C)=CCC/C(C)=C/C#N`, the Potency result was “inactive”.

As for `COC(=O)c1cc(Cl)cc(Cl)c1`, the Potency result is “inactive”.

With `C[C@H](CCC(=O)NCC(=O)O)[C@H]1CC[C@H]2[C@@H]3[C@H](O)C[C@@H]4C[C@H](O)CC[C@]4(C)[C@H]3C[C@H](O)[C@]12C`, the Potency result was “inactive”.

Turning to `CCc1nccnc1C`, the Potency result was “inactive”.

Turning to `CC1=C2[C@H](/C=C(\C)C(=O)O)CC[C@@H](C)[C@H]2CC1`, the Potency result is “inactive”.

Consider `O/N=C/C=N/O`, for which the Potency result was “inactive”.

Turning to `CCOC(=O)c1ccc(O)c(O)c1`, the Potency result was “inactive”.

As for `COc1c(Br)cc(Br)c(C)c1Br`, the Potency entry is “inactive”.

`C[C@H](N)C(=O)N[C@@H](C)C(=O)NC1[C@H]2CN(c3nc4c(cc3F)c(=O)c(C(=O)O)cn4-c3ccc(F)cc3F)C[C@@H]12` (stereo not given in full): the compound was classed as inactive.

On to `COc1cccc([C@H](O)C2CCN(CCc3ccc(F)cc3)CC2)c1OC`, for which the Potency result is “inactive”.

Consider `CCC(C)N(C)C(=O)c1cc2ccccc2c(-c2ccccc2Cl)n1` (stereo not given), for which the Potency result is “inactive”.

Turning to `CCCCC`, the Potency entry was “inactive”.

With `CCCCCCCCOC(=O)CCCCCCCCC(=O)OCCCCCCCC`, the Potency result was “inactive”.

For the compound `O=CNc1ccccc1`, the Potency result is “inactive”.
